Measurements from PubChem BioAssay (Tox21).
Values without a mark were called inactive. Records with an inconclusive call do not appear. A call without a number means that no potency is given here. Activity calls are given as the source filed them. Unless noted, calls come from the whole dose curve; as a rule, active = well fitted curve in the direction sought with a large enough effect in the repeat runs; inconclusive = weak or mixed curves; inactive = no such curve, though single readings can be large; an effect the other way counts as inactive or inconclusive.

How the values were obtained:
[1] = qHTS assay to identify small molecule antagonists of the estrogen related receptor signaling pathway with the pleiotropic PPARgamma coactivator (PGC) from Tox21 10K library (AID 1224841; call rule not given here; note: actives are mostly falling curves and most rising ones were filed inactive; nearly all actives have a fitted effect of over 50% in size)
In short: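 In the PGC/ERR line, DMSO solutions of test chemicals are pin-delivered to 2,000 cells/well six hours after dispensing. Following eighteen hours' incubation, One-Glo reagent is added and luminescence recorded.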

[2] = qHTS assay to identify small molecule agonists of the estrogen related receptor signaling pathway with the pleiotropic PPARgamma coactivator (PGC) from Tox21 10K library (AID 1224842); note: nearly all actives have a fitted effect of over 15% in size
In short: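 Luminescence from One-Glo (30 min, room temperature) measured after PGC/ERR cells had 18 h at 37 C with pinned compound (23 nL in DMSO). Cells had been seeded at 2,000 per well and pre-incubated 6 h.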

[3] = qHTS assay to identify small molecule agonists of the hypoxia (HIF-1) signaling pathway - cell viability counter screen (AID 1224844; calls by dose curve; note: nearly all actives have a fitted effect of over 50% in size)
In short: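 Same wells as the HIF-1 reporter screen; ME-180 cells carrying HRE-bla, 17 hr treatment at 37C; CellTiter-Glo luminescence read after 30 min at room temperature.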

[4] = qHTS assay to identify small molecule agonists of H2AX (AID 1224845; active = well fitted activation curve with a large enough effect in the signal ratio in the repeat runs, not every such curve was filed as active; the % refers to the signal ratio)
In short: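 Phospho-H2AX Ser139 measured by HTRF (ex 320 nm; em 665 and 620 nm) after 24 hr antibody incubation. Compounds, 15 concentrations, 0.76% DMSO, were applied to CHO-K1 cells for 3hr at 37C before lysis.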

[5] = qHTS assay to identify small molecule agonists of the estrogen related receptor (ERR) signaling pathway from Tox21 library (AID 1224849; calls by dose curve; note: nearly all actives have a fitted effect of over 15% in size); settings: ERR reporter cell line, ONE-Glo luciferase, 18 h; at 92.4 µM (top of the series) unless noted
In short: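 Reporter cells (ERR, NTP source) treated with Tox21 10K compounds 18 h, 37 C. Readout: ONE-Glo luminescence, 30 min RT.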

[6] = qHTS RealTime-Glo MT Cell Viability Assay in HepG2 cells - 24 hour (AID 1224867); note: nearly all actives have a fitted effect of over 50% in size
In short: (§1)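 Viability was tracked continuously by NanoLuc luminescence from prosubstrate reduced by living HepG2 cells, at successive time points over 40 h of compound exposure. Cells with reagent were preincubated 5 h at 37 °C before compound addition.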

[7] = qHTS RealTime-Glo MT Cell Viability Assay in HEK293 cells - 32 hour (AID 1224868); note: top concentration of the series differs between compounds; nearly all actives have a fitted effect of over 50% in size
In short: (§2)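 Viability tracked continuously by luminescence as live cells reduce a prosubstrate for NanoLuc; HEK293 cells preincubated 5 h, compound-treated at 37 C, and read at 0, 8, 16, 24, 32 and 40 h.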

[8] = A CellTox Green Cytotoxicity Assay to monitor cytotoxicity in HEK293 cells - 0 hour (AID 1224869); note: nearly all actives have a fitted effect of over 50% in size
In short: (§3)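 Homogeneous no-lysis format: HEK293 cell suspension mixed with CellTox Green reagent, seeded, incubated 5 h at 37 C/5% CO2, then dosed by pintool with compound in DMSO.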

[9] = qHTS RealTime-Glo MT Cell Viability Assay in HepG2 cells - 40 hour (AID 1224870); note: nearly all actives have a fitted effect of over 50% in size
In short: (§4)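 Real-time viability: cells seeded at 600 per well together with NanoLuc and cell-permeant prosubstrate, compounds added after 5 h incubation. Luminescence tracked at 0, 8, 16, 24, 32 and 40 h of exposure.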

[10] = A CellTox Green Cytotoxicity Assay to monitor cytotoxicity in HEK293 cells - 40 hour (AID 1224871); note: nearly all actives have a fitted effect of over 45% in size
In short: as §3

[11] = qHTS RealTime-Glo MT Cell Viability Assay in HEK293 cells - 16 hour (AID 1224872)
In short: as §2

[12] = qHTS RealTime-Glo MT Cell Viability Assay in HepG2 cells - 8 hour (AID 1224873); note: nearly all actives have a fitted effect of over 55% in size
In short: as §4

[13] = qHTS RealTime-Glo MT Cell Viability Assay in HEK293 cells - 40 hour (AID 1224874); settings: RealTime-Glo luminescence, active compounds read low; note: nearly all actives have a fitted effect of over 50% in size
In short: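 Measured as luminescence from the same continuously cultured HEK293 wells at successive time points (0, 8, 16, 24, 32, 40 h) after compound addition. Reagent present from seeding; dosing at 5 h; incubation 37 C.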

[14] = A CellTox Green Cytotoxicity Assay to monitor cytotoxicity in HEK293 cells - 24 hour (AID 1224875); note: nearly all actives have a fitted effect of over 45% in size; note: potency is the fitted concentration of half-maximal effect
In short: as §3

[15] = qHTS RealTime-Glo MT Cell Viability Assay in HepG2 cells - 32 hour (AID 1224877); note: nearly all actives have a fitted effect of over 55% in size
In short: as §1

[16] = qHTS assay to identify small molecule agonists of the hypoxia (HIF-1) signaling pathway (AID 1224846; active = well fitted activation curve with a large enough effect in the signal ratio in the repeat runs, not every such curve was filed as active; the % refers to the signal ratio)
In short: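 In ME-180 cells bearing an HRE-bla construct, 17 h treatment with DMSO-dissolved compounds at 37C was followed by CCF4-AM loading to quantify reporter induction.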

[17] = qHTS assay to identify small molecule agonists of H2AX - cell viability counter screen (AID 1224847; calls by dose curve;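 note: wild-type CHO-K1 cells; top concentration of the series differs between compounds; nearly all actives have a fitted effect of over 30% in size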)
In short: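 Counter-screen for viability: CellTiter-Glo ATP luminescence read after 3 h compound treatment (15-point titration, 0.76% DMSO final) of CHO-K1 cells at 37C, with 30 min room-temperature reagent incubation.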

[18] = qHTS assay to identify small molecule antagonists of the estrogen related receptor (ERR) signaling pathway from Tox21 library (AID 1224848); note: nearly all actives have a fitted effect of over 50% in size
In short: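 ERR cell line, 2,000 cells/well. 6 h settle, then compound (DMSO) added; 18 h at 37 C; ONE-Glo luminescence after 30 min RT.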

[19] = A CellTox Green Cytotoxicity Assay to monitor cytotoxicity in HepG2 cells - 16 hour (AID 1224876); note: nearly all actives have a fitted effect of over 45% in size; note: potency is the fitted concentration of half-maximal effect
In short: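 Fluorescent DNA-binding dye, 600 HepG2 cells/well, 5 h preincubation then compound in DMSO; same plates read at 0–40 h, 37 C.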

| SMILES | Potency [1] | Potency [2] | outcome [3] | outcome [4] | activity change, positive = activation [5] | outcome [6] | outcome [7] | outcome [8] | outcome [9] | Potency [10] | outcome [11] | outcome [12] | max response [13] [%] | Potency [14] | outcome [15] | outcome [16] | outcome [17] | outcome [18] | Potency [19] |
| --- | --- | --- | --- | --- | --- | --- | --- | --- | --- | --- | --- | --- | --- | --- | --- | --- | --- | --- | --- |
| CCO[Si](CC(C)C)(OCC)OCC | inactive | inactive | inactive | inactive | -27.2% | inactive | inactive | inactive | inactive | inactive | inactive | inactive | -8.56 | inactive | inactive | – | – | – | – |
| C=CCCCCCCCCOC(C)=O | inactive | inactive | inactive | – | 7.36% | inactive | – | – | inactive | inactive | inactive | inactive | 0.238 | inactive | inactive | inactive | inactive | inactive | inactive |
| CC(C)OCCO | inactive | inactive | inactive | – | 6.53% | inactive | inactive | inactive | inactive | inactive | inactive | inactive | 4.69 | inactive | inactive | inactive | inactive | inactive | inactive |
| C[Si](C)(C)O[Si](O)(O)O | inactive | inactive | inactive | inactive | 4.29% | inactive | inactive | inactive | inactive | inactive | – | inactive | 0.476 | inactive | inactive | inactive | – | inactive | inactive |
| C=CC(=O)OCCOCCOCC | inactive | inactive | inactive | inactive | – | inactive | inactive | inactive | inactive | inactive | inactive | inactive | – | inactive | inactive | inactive | inactive | inactive | inactive |
| Cc1cc(C)c(C)c(C)c1 | inactive | inactive | inactive | inactive | 5.28% | inactive | inactive | inactive | inactive | – | inactive | inactive | -10 | inactive | inactive | inactive | inactive | inactive | inactive |
| BrCCOc1ccccc1 | inactive | inactive | inactive | inactive | – | inactive | inactive | – | inactive | inactive | inactive | inactive | – | – | inactive | inactive | inactive | inactive | inactive |
| CC(C)c1cc(C(C)C)cc(C(C)C)c1 | inactive | inactive | inactive | inactive | 7.19% | inactive | inactive | inactive | inactive | – | inactive | inactive | 5.73 | – | inactive | inactive | inactive | inactive | inactive |
| CN1C(CCl)Nc2cc(Cl)c(S(N)(=O)=O)cc2S1(=O)=O (stereo not given) | inactive | inactive | inactive | inactive | 0.151% [at 42.5 µM] | inactive | inactive | inactive | inactive | – | inactive | inactive | -6.26 | inactive | inactive | inactive | inactive | inactive | inactive |
| CC(C)(C)C(=O)CCc1ccc(Cl)cc1 | inactive | inactive | inactive | inactive | 2.37% | inactive | inactive | inactive | inactive | inactive | inactive | inactive | 1.49 | inactive | inactive | inactive | – | inactive | inactive |
| Nc1nc(Cl)cc(Cl)n1 | inactive | inactive | inactive | inactive | -1.17% | inactive | inactive | inactive | inactive | inactive | – | inactive | 16.9 | inactive | inactive | inactive | – | inactive | inactive |
| Cc1ccc(O)c([N+](=O)[O-])c1 | inactive | inactive | inactive | – | -16.2% | inactive | inactive | inactive | inactive | – | inactive | inactive | -15.2 | inactive | inactive | inactive | inactive | – | inactive |
| CC(=O)c1c(C)cc(C(C)(C)C)cc1C | inactive | inactive | inactive | inactive | -1.7% | inactive | – | inactive | inactive | – | – | inactive | – | 21.9 µM (active) | inactive | inactive | – | inactive | 38.9 µM (active) |
| Nc1cc(S(=O)(=O)O)ccc1O | inactive | inactive | inactive | – | 6.11% | inactive | inactive | inactive | inactive | inactive | inactive | inactive | – | – | inactive | inactive | inactive | inactive | inactive |
| CC(CC(=O)Cl)CC(C)(C)C (stereo not given) | inactive | – | inactive | inactive | 5.62% | inactive | inactive | inactive | inactive | – | – | inactive | 4.64 | inactive | inactive | inactive | inactive | inactive | inactive |
| CC(CN1CC(=O)NC(=O)C1)N1CC(=O)NC(=O)C1 (stereo not given) | inactive | inactive | inactive | inactive | -5.55% | inactive | inactive | inactive | inactive | inactive | – | inactive | -4.03 | – | inactive | inactive | inactive | inactive | inactive |
